Results filed as inconclusive are left out. Where a call stands in place of a potency, no number is given. Unmarked numbers belong to inactive results. Activity calls are given as the source filed them. The call rests on the fitted dose curve; in most records, active means well fitted inhibition curve with a large enough effect in the repeat runs; inconclusive means weak or mixed curves; inactive means no such curve, though single readings can be large or run the other way.
Potency means the concentration at half of the fitted maximal effect.

The target of the assay is Cytochrome P450 3A4 (Homo sapiens) (UniProt P08684). In words: Cytochrome P450 Family 3 Subfamily A Member 4 (CYP3A4) small molecule antagonists: luciferase reporter qHTS assay (AID 1671201). Further: nearly all actives have a fitted effect of over 50% in size. The following applies: P450-Glo CYP3A4 enzyme, luciferin luminescence, 1 h; series mostly up to 115 µM. An excerpt: National Center for Advancing Translational Sciences [NCATS]
Cytochrome P450 3A4 (Homo sapiens), sequence (P08684 whole entry, looked up): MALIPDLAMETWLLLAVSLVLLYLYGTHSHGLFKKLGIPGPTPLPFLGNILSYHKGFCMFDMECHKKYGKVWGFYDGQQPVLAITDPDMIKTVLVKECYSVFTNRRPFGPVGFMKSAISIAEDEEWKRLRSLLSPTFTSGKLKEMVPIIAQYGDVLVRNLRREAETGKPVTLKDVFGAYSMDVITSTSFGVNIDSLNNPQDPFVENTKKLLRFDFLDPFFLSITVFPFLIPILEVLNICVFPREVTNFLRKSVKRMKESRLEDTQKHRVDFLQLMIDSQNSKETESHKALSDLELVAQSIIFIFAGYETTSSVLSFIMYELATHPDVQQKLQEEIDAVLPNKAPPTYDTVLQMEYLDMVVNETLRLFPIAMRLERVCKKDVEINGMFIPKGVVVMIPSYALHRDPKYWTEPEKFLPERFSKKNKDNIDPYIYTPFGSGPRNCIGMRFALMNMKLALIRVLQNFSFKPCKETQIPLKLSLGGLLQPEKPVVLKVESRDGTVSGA
U.S. Environmental Protection Agency [EPA]
National Institutes of Environmental Health Sciences [NIEHS]
National Toxicology Program [NTP]
U.S. Food and Drug Administration [FDA]
Cytochrome P450 (CYP) enzymes are membrane-bound hemeproteins that play a key role in metabolism of drugs and xenobiotics. Evaluation of the effect of chemicals on CYP isozymes is useful to minimize the adverse drug reactions and toxicities in drug development process. Tox21 chemicals were tested for their effect on CYP enzyme activities by using P450-Glo (TM) screening systems (Promega Corporation, Madison, WI). These systems provide a luminescent method containing proluciferin substrates and are converted to luciferin products by CYP isozymes. The luciferin products formed are detected with a luciferin detection reagent, and the amount of light produced is proportional to CYP activity. P450-Glo (TM) CYP3A4 screening system (Catalog. No. V9910) was used to detect the compounds that interfere in CYP3A4 activity. The positive control compound used for CYP3A4 assay is ketoconazole (Sigma-Aldrich, St. Louis, MO).
Tox21 Assay Protocol Summary:
Two ul of enzyme-substrate mix was dispensed into medium binding white/solid 1536-well plates (Greiner Bio-One North America Inc., Monroe, NC) using a BioRaptr Flying Reagent Dispenser (FRD, Beckman Coulter, Brea, CA). Compounds dissolved in DMSO and positive control (ketoconazole) were transferred to the assay plates at 23 nl using a Pintool station (Wako, San Diego, CA). The assay plates were incubated at room temperature for 10 min. Then 2 ul of NADPH regeneration solution was added to each well of the assay plates using an FRD and incubated at room temperature for 1 h. The reaction was stopped by adding 4 ul of detection reagent using an FRD and after 20 min incubation at room temperature the luminescence signal was measured using a ViewLux plate reader (Perkin Elmer, Shelton, CT). Data were expressed as relative luminescence units.
(A reporter such as luciferase makes a cellular process visible.)
Turning to `O=C(O)c1ccccc1NCCc1ccccc1`, the Potency result was “inactive”.
Same read-out and setting: the value for `O=C(O)Cc1ccc(-c2ccccc2)cc1` was “inactive”; that for `CCCCCCOC(=O)C(C)C` was “inactive”; that for `Cn1c(=O)c2c(ncn2CC(=O)O)n(C)c1=O` was “inactive”.
The same measure, in the same setting: for `CCOC(=N)CC(=O)OCC` the value was “inactive”.
Same read-out and setting: for `O=S(=O)(c1ccccc1)c1ccc(Cl)cc1` the value was “inactive”; for `CO[C@H]1C=CO[C@@]2(C)Oc3c(C)c(O)c4c(O)c(c5c(c4c3C2=O)=NC2(CCN(CC(C)C)CC2)N=5)NC(=O)/C(C)=C\C=C/[C@H](C)[C@H](O)[C@@H](C)[C@@H](O)[C@@H](C)[C@H](OC(C)=O)[C@@H]1C`, 9.81 µM (active); for `O=C(O)c1cccc(O)c1`, “inactive”.
As to `CCCCCCCCCCCCCCCCBr`, the activity change, negative = inhibition is -0.429% [at 23.6 µM].
Regarding `CC(=O)[C@H]1CC[C@H]2[C@@H]3C=CC4=CC(=O)CC[C@@]4(C)[C@@H]3CC[C@]12C`, the Potency result is “inactive”.
Consider `Cc1occc1C(=O)Nc1ccc(C(=O)N2CCC(F)(F)/C(=C\C(=O)N3CCC(N4CCCCC4)CC3)c3ccccc32)cc1`, for which the Potency was 0.394 µM (active).
Same read-out and setting: for `CC1=CC(=O)CC(C)(C)C1(O)/C=C/C(C)=C\C(=O)O` (stereo not given) the value was “inactive”; for `Nc1nc(Cl)nc2c1ncn2[C@@H]1O[C@H](CO)[C@@H](O)[C@@H]1F`, “inactive”.
Still for that read-out and setting: the value for `O=C(O)c1snc(Cl)c1Cl` was “inactive”; that for `CC(CCO)CCc1ccccc1` (stereo not given) was “inactive”.
On the same count and under the same terms, for `CCOC(=O)c1ccccc1OC` the value was “inactive”.
In the case of `CC(C)CCCCCOC(=O)CCCCC(=O)OCCCCCC(C)C`, the Potency was 35.6 µM (active).
The same measure, in the same setting: for `CCCOC(=O)c1ccc(C(=O)OCCC)nc1` the value was “inactive”; for `OCCSc1ccccc1`, “inactive”.
Same read-out and setting: for `CC(=O)Oc1ccc2c(c1)CC[C@@H]1[C@@H]2CC[C@]2(C)[C@@H](O)CC[C@@H]12` the value was “inactive”.
Same read-out and setting: the value for `C=CC(=O)NCOCC(C)C` was “inactive”; that for `CCCCCCCCCCCC[N+](C)(C)CC(=O)[O-]` was “inactive”.
Regarding `CC(N)CN` (stereo not given), the Potency entry is “inactive”.
On to `CN(C(=O)C(Cl)Cl)c1ccc(OC(=O)c2ccco2)cc1`, for which the Potency result is “inactive”.
Consider `Fc1ccccc1[C@@H](F)COC1CCC(Nc2ncnc3[nH]ncc23)CC1` (stereo not given in full), for which the Potency entry was “inactive”.
The same measure, in the same setting: for `CCCCOC(=O)CCS` the value was “inactive”.
Take `CN1C(=O)CC(C)(c2ccccc2)C1=O` (stereo not given): the Potency result was “inactive”.
On the same count and under the same terms, the value for `CC(C)OCC1CO1` (stereo not given) was “inactive”; that for `CCCCCCCCCCCC(=O)[O][Sn]([CH2]CCC)([CH2]CCC)[O]C(=O)CCCCCCCCCCC` was “inactive”.
Same read-out and setting: the value for `CCOC(=O)c1ccccc1C` was “inactive”.
Same read-out and setting: for `OC/C(Br)=C(\Br)CO` the value was “inactive”.
For `CCCC(=O)O[C@]1(C(=O)COC(=O)CC)CC[C@H]2[C@@H]3CCC4=CC(=O)CC[C@]4(C)[C@H]3[C@@H](O)C[C@@]21C`, the activity change, negative = inhibition is 1.97% [at 23.6 µM].
With `Cc1cc(C(=C2C=CC(=Nc3ccc(S(=O)(=O)O)cc3S(=O)(=O)O)C=C2)c2ccc(Nc3ccc(S(=O)(=O)O)cc3)cc2)ccc1N`, the Potency entry was “inactive”.
The same measure, in the same setting: for `COc1ccc([C@@H]2Sc3ccccc3NC(=O)[C@@H]2O)cc1` the value was “inactive”; for `Cc1cc(S(=O)(=O)O)ccc1N=Nc1c(O)ccc2ccccc12`, 39.9 µM (active).
On to `C=CCCCCCCCCCCCCCCCC`, for which the activity change, negative = inhibition is 6.02% [at 10.5 µM].
As for `CC(C)=CC=O`, the Potency entry was “inactive”.
As to `CCCCN(CCCC)C(=S)SSC(=S)N(CCCC)CCCC`, the Potency is 5.58 µM (active).
Same read-out and setting: for `CCCC1C(CC)=CC(CC)=CN1c1ccccc1` (stereo not given) the value was 31.7 µM (active); for `CCCCC(CC)COC(=O)COc1ccc(Cl)cc1C` (stereo not given), 8.94 µM (active).

(Values after PubChem BioAssay (Tox21).)
